# Laboratory results as given in PubChem BioAssay (Tox21).
# Several values for one entry are separate records, joined by “and”; a condition that tells them apart may be missing. Equal entries are not always repeated. Results filed as inconclusive are left out. A call without a number means that no potency is given here. Activity calls are given as the source filed them. Unless noted, calls follow the shape of the dose curve; as a rule, active = well fitted curve in the direction sought with a large enough effect in the repeat runs; inconclusive = weak or mixed curves; inactive = no such curve, though single readings can be large; an effect the other way counts as inactive or inconclusive.
# Columns and labels:
# [1] = qHTS assay for small molecules that induce genotoxicity in human embryonic kidney cells expressing luciferase-tagged ATAD5 (AID 651632); also: nearly all actives have a fitted effect of over 15% in size
# In short: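 A rise in luciferase signal from ATAD5-tagged HEK293T cells marks genetic stress. Cells were exposed to compounds for 16 hr at 37C, 5% CO2, then luciferase was quantified after a 30 min room-temperature incubation with Amplite.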
# [2] = qHTS assay for small molecule agonists of the p53 signaling pathway - cell viability (AID 651633; calls by dose curve; also: nearly all actives have a fitted effect of over 30% in size; also: potency is read from the fitted curve at half-maximal effect)
# In short: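 Viability counter-read: CellTiter-Glo luminescence (30 min, room temperature) in the same p53RE-bla plates. These plates had been exposed to compounds for 16 h at 37 C.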
# [3] = qHTS assay for small molecules that induce genotoxicity in human embryonic kidney cells expressing luciferase-tagged ATAD5 - cell viability (AID 651634; calls by dose curve; also: nearly all actives have a fitted effect of over 25% in size; also: potency is read from the fitted curve at half-maximal effect)
# In short: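 Cytotoxicity counter-readout: after 15.5 hr compound treatment at 37C, live-cell protease activity in ATAD5-luciferase HEK293T cells measured by CellTiter-Fluor fluorescence, 30 min development at 37C.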
# [4] = qHTS assay for small molecule disruptors of the mitochondrial membrane potential - cell viability (AID 720634; calls by dose curve; also: nearly all actives have a fitted effect of over 20% in size; also: potency is read from the fitted curve at half-maximal effect)
# In short: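 Cytotoxicity was quantified from ATP content by CellTiter-Glo luminescence in the same wells as the MMP dye read-out. HepG2 (2,000 cells/well) were plated overnight and exposed to compounds for 1 hr at 37 C.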
# [5] = qHTS assay for small molecule disruptors of the mitochondrial membrane potential (AID 720635); also: potency is read from the fitted curve at half-maximal effect
# In short: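 Mitochondrial membrane potential tracked with Mito-MPS dye, red aggregates (ex 540/em 590 nm) against green monomers (ex 490/em 535 nm). Compound treatment 1 hr at 37C, dye 30 min in HepG2.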
# [6] = qHTS assay to test for compound auto fluorescence at 590 nm (red) in HepG2 cells (AID 720674)
# In short: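 Red autofluorescence (Ex/Em 540/590 nm, Rose Bengal sodium equivalents) was measured in HepG2 cells, 2,000 per well in MEM plus 10% FBS, plated overnight at 37 C. Readings were taken 1 hr after adding 23 nL compound or DMSO, at 37 C and 5% CO2.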
# [7] = qHTS assay to test for compound auto fluorescence at 535 nm (green) in HepG2 cells (AID 720675)
# [8] = qHTS assay to test for compound auto fluorescence at 460 nm (blue) in HEK293 cells (AID 720678)
# In short: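 Blue read-out at excitation 405 nm and emission 460 nm follows overnight compound exposure of HEK293 cells at 37C in 5% CO2. Activity is given as auto fluorescence equivalency to triamterene.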
# [9] = qHTS assay to test for compound auto fluorescence at 590 nm (red) in HEK293 cells (AID 720679)
# In short: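 Red channel, Ex/Em 540/590nm; signal expressed as equivalency to Rose Bengal sodium. HEK293, 2,000 cells/well, 10% dialyzed FBS; 23 nL compound pinned after 4-5 hr attachment; overnight 37C/5% CO2 before reading.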
# [10] = qHTS assay to test for compound auto fluorescence at 535 nm (green) in HEK293 cells (AID 720680)
# [11] = qHTS assay to test for compound auto fluorescence at 460 nm (blue) in HEK293 cell free culture (AID 720681)
# In short: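 Blue fluorescence (Ex 405/Em 460 nm, triamterene-equivalent) was read immediately after pin transfer of compound or DMSO into medium (DMEM, 10% FBS) without cells.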
# [12] = qHTS assay to test for compound auto fluorescence at 535 nm (green) in HEK293 cell free culture (AID 720682)
# In short: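 No cells present: wells hold DMEM supplemented with 10% FBS, into which compound or vehicle is pinned. Green emission is then recorded (485 nm excitation, 535 nm emission) and scaled to fluorescein.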
# [13] = qHTS assay to test for compound auto fluorescence at 590 nm (red) in HEK293 cell free culture (AID 720683)
# In short: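 Red-channel autofluorescence of compounds in culture medium (DMEM, 10% FBS), no cells, measured at 540/590 nm. Rose Bengal sodium is the reference fluorophore for equivalence.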
# [14] = qHTS assay to test for compound auto fluorescence at 590 nm (red) in HepG2 cell free culture (AID 720684)
# In short: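 Cell-free; medium MEM + 10% FBS; compound or DMSO added by pintool; read Ex 540/Em 590 nm; Rose Bengal sodium as red reference fluorophore.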
# [15] = qHTS assay to test for compound auto fluorescence at 460 nm (blue) in HepG2 cell free culture (AID 720685)
# In short: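 Cell-free plates of MEM plus 10% FBS received 23 nL compound or DMSO vehicle; blue-channel (405/460 nm) intensity scored against triamterene as reference fluorophore.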
# [16] = qHTS assay to test for compound auto fluorescence at 535 nm (green) in HepG2 cell free culture (AID 720686)
# [17] = qHTS assay to test for compound auto fluorescence at 460 nm (blue) in HepG2 cells (AID 720687)
# In short: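 Blue-channel autofluorescence (Ex/Em 405/460 nm, triamterene-equivalent) was measured after 1 hr compound exposure at 37 C, 5% CO2. Cells were HepG2, plated overnight at 37 C in MEM plus 10% FBS.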
# [18] = target: Glucocorticoid receptor (Homo sapiens) (UniProt P04150); test: qHTS assay to identify small molecule agonists of the glucocorticoid receptor (GR) signaling pathway (AID 720691; active = well fitted activation curve with a large enough effect in the signal ratio in the repeat runs, not every such curve was filed as active; the % refers to the signal ratio); details: GR-bla HeLa, beta-lactamase reporter ratio, 18 h; activation: at 62.4 µM (top of the series)
# In short: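 Agonist-mode qHTS in HeLa cells stably expressing a glucocorticoid-response-element beta-lactamase reporter. Fluorescence intensity read with FRET substrate (2 h, room temperature) after 18 h compound treatment at 37 C.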
# [19] = target: Glucocorticoid receptor (Homo sapiens) (UniProt P04150); test: qHTS assay to identify small molecule antagonists of the glucocorticoid receptor (GR) signaling pathway (AID 720692; active = well fitted inhibition curve with a large enough effect in the signal ratio in the repeat runs, not every such curve was filed as active; the % refers to the signal ratio)
# In short: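 Inhibition of dexamethasone-driven (5 nM final) beta-lactamase expression was measured in GRE-reporter HeLa cells over 18 h at 37C. Fluorescence was read after 2 h with the B/G FRET substrate at room temperature.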
# [20] = qHTS assay for small molecule agonists of the p53 signaling pathway (AID 651631; calls by dose curve; also: nearly all actives have a fitted effect of over 15% in size)
# In short: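 Agonist mode screen using a stably integrated beta-lactamase gene under p53 response elements in HCT-116 cells. Compound exposure lasts 16 h at 37 °C; fluorescence intensity is measured following 2 h FRET substrate loading.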
# Glucocorticoid receptor (Homo sapiens), sequence (P04150 whole entry, looked up): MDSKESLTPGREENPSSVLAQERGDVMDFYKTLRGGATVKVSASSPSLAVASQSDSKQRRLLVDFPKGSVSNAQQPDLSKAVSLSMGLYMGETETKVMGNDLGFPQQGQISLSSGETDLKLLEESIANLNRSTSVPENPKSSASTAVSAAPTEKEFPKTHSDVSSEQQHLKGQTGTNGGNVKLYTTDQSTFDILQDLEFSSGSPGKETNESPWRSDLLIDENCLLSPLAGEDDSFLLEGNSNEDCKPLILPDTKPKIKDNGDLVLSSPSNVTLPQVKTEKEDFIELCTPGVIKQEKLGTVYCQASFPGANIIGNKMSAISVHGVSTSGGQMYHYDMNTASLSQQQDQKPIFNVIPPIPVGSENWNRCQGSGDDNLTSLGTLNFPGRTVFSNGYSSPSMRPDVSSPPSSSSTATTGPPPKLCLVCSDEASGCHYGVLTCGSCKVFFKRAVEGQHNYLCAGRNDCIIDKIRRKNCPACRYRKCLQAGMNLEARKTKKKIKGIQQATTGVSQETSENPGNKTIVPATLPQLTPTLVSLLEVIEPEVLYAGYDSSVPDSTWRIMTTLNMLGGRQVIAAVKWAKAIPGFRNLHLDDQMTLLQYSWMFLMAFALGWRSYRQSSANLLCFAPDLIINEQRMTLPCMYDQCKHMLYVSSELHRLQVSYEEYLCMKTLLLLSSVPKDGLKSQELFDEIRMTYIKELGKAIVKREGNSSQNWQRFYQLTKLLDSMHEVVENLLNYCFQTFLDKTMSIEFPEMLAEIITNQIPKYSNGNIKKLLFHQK
SMILES,Potency [1],Potency [2],Potency [3],Potency [4],Potency [5],outcome [6],Potency [7],Potency [8],outcome [9],outcome [10],Potency [11],outcome [12],outcome [13],outcome [14],Potency [15],Potency [16],Potency [17],Potency [18],Potency [19],Potency [20]
Cc1ccc(C)c2ccccc12,inactive,inactive,inactive,inactive,inactive,inactive,inactive,inactive,inactive,inactive,inactive,inactive,inactive,inactive,inactive,inactive,inactive,–,–,–
ClC(Cl)C(Cl)(Cl)Cl,inactive,inactive,inactive,inactive,inactive,inactive,inactive,inactive,inactive,inactive,inactive,inactive,inactive,inactive,inactive,inactive,inactive,inactive,inactive,–
C=C(C)C(=O)[O][Sn]([CH2]CCC)([CH2]CCC)[CH2]CCC,inactive,0.611 µM (active),0.611 µM (active),3.86 µM (active),0.0611 µM (active),inactive,inactive,inactive,inactive,–,inactive,inactive,inactive,inactive,inactive,–,inactive,–,–,–
CCCN,inactive,inactive,inactive,inactive,inactive,inactive,inactive,inactive,inactive,inactive,inactive,inactive,inactive,inactive,inactive,inactive,inactive,–,–,–
CC[C@H](C)[C@H]1O[C@]2(C=C[C@@H]1C)C[C@@H]1C[C@@H](C/C=C(\C)[C@@H](O[C@H]3C[C@H](OC)[C@@H](O[C@H]4C[C@H](OC)[C@@H](NC)[C@H](C)O4)[C@H](C)O3)[C@@H](C)/C=C/C=C3\CO[C@@H]4[C@H](O)C(C)=C[C@@H](C(=O)O1)[C@]34O)O2,inactive,10.9 µM (active),17.2 µM (active),30.6 µM (active),6.86 µM (active),inactive,–,inactive,inactive,inactive,inactive,inactive,inactive,inactive,inactive,inactive,inactive,–,–,–
CC(Cc1ccc(OCC(=O)O)cc1)NCC(O)c1csc(C(F)(F)F)n1 (configuration not stated),inactive,inactive,inactive,inactive,inactive,inactive,inactive,inactive,–,inactive,inactive,inactive,inactive,inactive,inactive,inactive,inactive,inactive,inactive,–
c1ccc(N=NNc2ccccc2)cc1,inactive,inactive,5.45 µM (active),56.4 µM (active),7.1 µM (active) and 5.45 µM (active),inactive,inactive,inactive,inactive,inactive,inactive,inactive,inactive,inactive,inactive,inactive,inactive,–,–,–
O=c1[nH]c(Cl)c(Cl)cc1Cl,inactive,inactive,inactive,inactive,54.5 µM (active),inactive,inactive,inactive,–,inactive,inactive,inactive,inactive,inactive,inactive,inactive,inactive,–,–,–
Oc1ccc([C@H]2CNCc3c2ccc(O)c3O)cc1O,inactive,inactive,inactive,inactive,inactive,inactive,inactive,inactive,inactive,inactive,inactive,inactive,inactive,inactive,inactive,–,inactive,–,–,–
CC(C)N(C(=O)SC/C(Cl)=C/Cl)C(C)C,inactive,21.8 µM (active),48.9 µM (active),54.8 µM (active),48.9 µM (active),inactive,inactive,inactive,–,inactive,inactive,inactive,inactive,inactive,inactive,inactive,inactive,–,–,–
CN=C=O,–,inactive,inactive,inactive,–,inactive,inactive,inactive,inactive,inactive,inactive,inactive,inactive,inactive,inactive,inactive,inactive,–,–,inactive
CCCCCCCc1ccc(O)cc1,inactive,inactive,inactive,–,7.7 µM (active),inactive,inactive,inactive,–,inactive,inactive,inactive,inactive,inactive,inactive,inactive,inactive,inactive,–,–
COP(=S)(NC(C)C)Oc1ccc(C)cc1[N+](=O)[O-] (configuration not stated),inactive,inactive,inactive,inactive,24.3 µM (active),–,inactive,inactive,inactive,inactive,inactive,–,inactive,inactive,inactive,inactive,inactive,inactive,–,–
O=S1OCC2C(CO1)C1(Cl)C(Cl)=C(Cl)C2(Cl)C1(Cl)Cl (configuration not stated),inactive,68.7 µM (active) and 54.4 µM (active),inactive,–,–,inactive,inactive,inactive,inactive,inactive,inactive,inactive,inactive,inactive,inactive,inactive,inactive,–,–,–
c1cc[n+]2c(c1)-c1cccc[n+]1CC2,inactive,inactive,inactive,inactive,inactive,–,inactive,inactive,inactive,inactive,inactive,inactive,inactive,inactive,inactive,inactive,inactive,inactive,inactive,–
CCCCN(CCCC)C(=S)S,inactive,inactive,inactive,inactive,–,inactive,inactive,inactive,inactive,–,inactive,inactive,inactive,inactive,inactive,inactive,inactive,inactive,–,–
CCOP(=S)(OCC)SC(CCl)N1C(=O)c2ccccc2C1=O (configuration not stated),inactive,inactive,inactive,–,–,inactive,inactive,inactive,inactive,inactive,inactive,inactive,inactive,inactive,inactive,inactive,inactive,–,–,–
CCOC(=O)Cc1ccccc1,inactive,inactive,inactive,inactive,–,inactive,inactive,inactive,inactive,inactive,inactive,inactive,inactive,inactive,inactive,inactive,inactive,inactive,inactive,–
Cc1ccn2nc(S(=O)(=O)Nc3c(F)cccc3F)nc2n1,inactive,inactive,inactive,inactive,–,inactive,–,inactive,inactive,inactive,inactive,inactive,inactive,inactive,inactive,inactive,inactive,–,–,–
